Results from PubChem BioAssay AID540276 (National Center for Advancing Translational Sciences (NCATS), 2011).
In all, about 300,000 compounds went through this assay and about 5,400 (1.8%) were called active. Another 28% or so got no clear call; they are omitted. Calls come from the whole dose curve; tested in HEK293 cells. The sample as a whole holds a higher share of actives than the screen did.

assay: qHTS for inhibitors of binding or entry into cells for Marburg Virus; conditions: Marburg virus pseudotyped entry inhibition, cell reporter; series mostly up to 37.8 µM; activity change, negative = inhibition: at the top concentration
% is set by controls: 0 for no effect and ±100 for the full control effect; potency is the fitted concentration of half-maximal effect.

Row | Compound | activity change, negative = inhibition | Potency
1 | Cc1ccc(CN2CCNC(=O)C2CC(=O)NCc2csc(C(C)C)n2)cc1 (configuration not stated) | 10.2% (inactive) | –
2 | COc1ccc(CCN(C)CCN2C(=O)c3ccccc3C2=O)cc1OC | 12.3% (inactive) | –
3 | O=C(Nc1ccc(-n2cccn2)cc1)C1CCN(Cc2ccsc2)CC1 | -21% (inactive) | –
4 | COc1ccc(/C=N/Nc2nc(-c3ccc(C)cc3)c(C#N)c(=O)[nH]2)cc1 | -0.691% (inactive) | –
5 | O=C1CCc2cc(S(=O)(=O)Nc3ccc(C(F)(F)F)cc3)cc3c2N1CC3 | -13.7% (inactive) | –
6 | COc1ccc(C(O)(C2CCCCC2)C(CN2CCCC2)c2ccccc2)cc1 (configuration not stated) | – | 8.91 µM (active)
7 | Cc1ccc(-c2nn(-c3ccc(F)cc3)cc2C(=O)NCC(c2cccs2)N2CCOCC2)cc1 (configuration not stated) | -10.9% [at 46.1 µM] (inactive) | –
8 | CC(=O)OC[C@H]1O[C@H](CCO/N=C(\C)CCN2CCCCc3nc(C)c(C)cc32)C=C[C@@H]1OC(C)=O | 16.2% [at 14.2 µM] (inactive) | –
9 | O=C1NC(Nc2nc3ccccc3s2)(C(F)(F)F)C(=O)N1C1CCCCC1 (configuration not stated) | – | 6.51 µM (active)
10 | COc1ccc(-n2nc(C(=O)NCC(=O)N3CCN(c4ccccc4OC)CC3)c3ccccc3c2=O)c(OC)c1 | -3.25% [at 46.1 µM] (inactive) | –
11 | CCOc1ccc(S(=O)(=O)N2CCN(C(=S)NCC3CCCO3)CC2)cc1 (configuration not stated) | 22.4% [at 46.1 µM] (inactive) | –
12 | CCn1cc(C(=O)O)c(=O)c2c1N=C(C)CC2 | -24% (inactive) | –
13 | COc1ccc(CN2CCN(C(=O)CCC(=O)Nc3nnc(C(C)C)s3)CC2)cc1F | -1.28% [at 46.1 µM] (inactive) | –
14 | Cc1cccnc1CCNC(=O)C1CCC(=O)N(Cc2cccc(F)c2)C1 (configuration not stated) | 5.71% (inactive) | –
15 | CCc1ccc(N2CC(C(=O)N3CCCCCC3)CC2=O)cc1 (configuration not stated) | 11% [at 46.1 µM] (inactive) | –
16 | CN(CC(=O)NCCc1ccc(S(N)(=O)=O)cc1)CC(=O)Nc1ccc(Cl)cc1 | 12.9% (inactive) | –
17 | O=C(COC(=O)c1c2c(nc3ccccc13)/C(=C\c1cccs1)CCC2)Nc1ccccc1Cl | -41.2% (inactive) | –
18 | Oc1ccccc1N1CCN(C(=S)NCc2ccccc2)CC1 | 2.88% [at 46.1 µM] (inactive) | –
19 | O=C(CN1C(=O)/C(=C\c2ccc(C(F)(F)F)cc2)Sc2ccccc21)NCc1ccco1 | 11.6% (inactive) | –
20 | COC(=O)C1=C(C)NC(=S)NC1c1ccc(OCC(=O)N2CC(C)OC(C)C2)c(OC)c1 (configuration not stated) | -7.83% (inactive) | –
21 | O=c1nc(NO)ccn1C1CCCO1 (configuration not stated) | 5.3% (inactive) | –
22 | CC1(C)CC2CC(C)(CN2c2ncnc3ccc(Br)cc23)C1 (configuration not stated) | – | 6.31 µM (active)
